Compound activity from PubChem BioAssay.
BL2 CD40 inh – inhibitors of CD40-induced NF-kB signaling, primary screen, BL2 cells, luciferase reporter, single point. CD40L-induced, 4 h. inhibition, % at 10 µM. hit rate 0.94% among 83,000. AID 1053188, 2014;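 active = mean inhibition of at least 50% with a set share of replicates also reaching that level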;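 also: 0% = neutral control wells and 100% = IKK inhibitor VII at 50 µM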
* = called active by the depositor; [ ] = another dose, or the depositor's remark. The sample as a whole holds a higher share of hits than the screen did.

SMILES	BL2 CD40 inh
c1cc2nncn2nc1N1CCCC1	11.6
C=CC(=O)N1C/C(=C/c2ccc(F)cc2)C(=O)/C(=C\c2ccc(F)cc2)C1	67.6*
O=C(OCc1cc(=O)n2ccsc2n1)c1ccc(OC(F)F)cc1	2.7
O=C(CN1C(=O)COc2ccc(Cl)cc21)Nc1ccccn1	5.7
CC(=O)Nc1ccc2c(c1)nc(CCN1CCN(c3ccccn3)CC1)n2C	6.2
C/C=C/c1ccc([C@@H]2[C@H](CO)N(Cc3cncnc3)C23CN(C(=O)COC)C3)cc1	-9.3[25 µM]
COc1ccc(-c2ccc3c(c2)[C@@H]2[C@@H](CCN2C(=O)NC2CCCC2)[C@H](CO)N3C)cc1	19.1
CCOC(=O)c1ccc(S(=O)(=O)N2CCN(C3CC(=O)N(c4ccccc4C(F)(F)F)C3=O)CC2)cc1 (stereo unspecified)	8.7
CC(C)[C@H](C)NC(=O)N(C)C[C@@H]1OCc2ccccc2-c2c(n(C)c3ccccc23)C(=O)N([C@@H](C)CO)C[C@H]1C	-0.9
O=C(c1ccccc1F)N1C[C@H]2[C@@H](c3ccccc31)[C@H](CO)N2C(=O)c1ccc(F)cc1	-1.3[25 µM]
S=C(NCc1ccccc1)N1CCN(C(=S)NCc2ccccc2)CC1	0.4
C[C@H]1CN([C@@H](C)CO)C(=O)CCCn2cc(nn2)CO[C@H]1CN(C)Cc1ccc2c(c1)OCCN2C	-2.6[25 µM]
CCC(=O)N1[C@H](CO)[C@@H]2c3ccccc3N(C(=O)c3ccncc3)C[C@@H]21	11.1[25 µM]
O=C(Nc1cc(F)ccc1F)N[C@@H]1CC[C@H](CCn2cc(C3CCCCC3)nn2)O[C@H]1CO	2.2[25 µM]
O=C(CNC(=O)c1cc(S(=O)(=O)N2CCCCC2)ccc1N1CCOCC1)Nc1ccc(F)c(F)c1	-0.6
COc1cccc(C#Cc2ccc([C@@H]3[C@H](C#N)N(C(=O)C4CC4)[C@H]3CO)cc2)c1	-18.1
N#Cc1ccc(-c2ccc3c(c2)[C@@H]2[C@@H](CCN2C(=O)C2CCCC2)[C@H](CO)N3)cc1	6.0
NC(=O)c1ccccc1NS(=O)(=O)c1ccc(S(=O)(=O)N2CCCC2)cc1	4.5
O=C(N[C@@H]1CC[C@H](CCn2cc(C3(O)CCCC3)nn2)O[C@H]1CO)C1CCCC1	-3.4
Fc1ccc(-c2ccc(C3[C@@H]4CN(Cc5cccc(F)c5)C[C@H]3N4)cc2)cc1 (stereo partly specified)	-3.8[25 µM]
N#Cc1cnn2ccc(-c3ccc4c(c3)CCC4)nc12	-60.8
CO[C@@H]1CN(C)C(=O)c2cc(NC(=O)C3CCOCC3)ccc2OC[C@@H](C)N(C(=O)Nc2ccc(C(F)(F)F)cc2)C[C@H]1C	8.8[25 µM]
CN(C)C(=O)c1cccc(-c2ccc3c(c2)[C@@H]2[C@@H](CCN2C(=O)C2CCCC2)[C@H](CO)N3)c1	43.6
O=C(O)CCC(=O)Nc1cc(C(F)(F)F)cc(C(F)(F)F)c1	5.6
COc1ccc(-c2ccc3c(c2)[C@@H]2[C@@H](CCN2C(=O)C2CCC2)[C@H](CO)N3C)cc1	57.8*
SMILES	BL2 CD40 inh
O=C(C1CCCC1)N1CC(=O)N2[C@H](CO)[C@H](c3ccc(C#CCc4ccccc4)cc3)[C@H]2C1	66.0*
N#Cc1c(NCCCO)nc(NCc2ccccc2)c2c1CCN(Cc1ccccc1)C2	-1.2
CNC[C@H]1OCc2ccccc2-c2c(n(C)c3ccccc23)C(=O)N([C@H](C)CO)C[C@@H]1C	-3.3
COc1cccc(-c2cc(NC(C)=O)c3ncc(-c4ccc(OC)c(OC)c4)n3c2)c1	-35.1
CN(C)C(=O)c1ccc(-c2ccc3c(c2)[C@H]2[C@H](CCN2C(=O)c2ccccc2F)[C@H](CO)N3)cc1	-5.2[25 µM]
O=C(CN1C(=O)c2cccc([N+](=O)[O-])c2C1=O)OCC(=O)N1CCCCC1	60.9*
O=C(c1ccc(Cl)c(Cl)c1)N1CCC(O)(CN2CCOCC2)CC1	6.2
O=C(C1CCCC1)N1CC(=O)N2[C@H](C1)[C@H](c1ccc(C#CCc3ccccc3)cc1)[C@@H]2CO	23.9
CO[C@@H]1CN(C)C(=O)c2cc(NC(=O)c3nc4ccccc4s3)ccc2OC[C@@H](C)N(Cc2cccnc2)C[C@H]1C	-0.1
N#C[C@H]1[C@H](c2ccc(C#CC3CCCC3)cc2)[C@H](CO)N1C(=O)Nc1ccc(F)cc1	10.2
COc1ccccc1C#Cc1ccc([C@@H]2[C@@H](C#N)N(C(=O)C3CCC3)[C@H]2CO)cc1	-3.5[25 µM]
O=C(Nc1cc(F)ccc1F)N1CCCCN2[C@H](CO)[C@H](c3ccc(C4=CCCCC4)cc3)[C@H]2C1	15.4[25 µM]
O=C(C1CCOCC1)N1CC(=O)N2[C@H](C1)[C@H](c1ccc(C#CCc3ccccc3)cc1)[C@@H]2CO	75.0*[25 µM]
COc1ccc(N2CCN(C(=O)COc3cccc4ccccc34)CC2)cc1	-6.1
CCCC(=O)NNC(=O)CCC(=O)Nc1ccccc1Cl	8.5
COc1ccc(-c2ccc3c(c2)[C@H]2[C@H](CCN2C(=O)C2CC2)[C@@H](CO)N3C)cc1	53.1*
O=C(NC1CCCC1)[C@@H]1[C@@H](CO)[C@@H]2Cn3c(cccc3=O)[C@H]1N2C(=O)CC1CC1	-10.5[25 µM]
O=C(CCN1CCCCC1)NCC[C@@H]1CC[C@@H](NS(=O)(=O)c2cccc(Cl)c2)[C@@H](CO)O1	-3.5[25 µM]
Fc1ccccc1CNCCC(Cc1ccccc1)c1ccc2c(c1)OCO2 (stereo unspecified)	32.5*
O=C(/C=C/c1cccs1)c1ccc(N2CCOCC2)cc1	53.8*
CC(CCc1ccccc1)NC(=O)CN1C(=O)NC2(CCCCC2)C1=O (stereo unspecified)	4.2
O=C(C1CCOCC1)N1CC(=O)N2[C@H](CO)[C@H](c3ccc(C#CCc4ccccc4)cc3)[C@@H]2C1	-10.7[25 µM]
COc1cccc(-c2cccc(-c3nc(C(=O)NCC(F)(F)F)cc4c3[C@@H](CCO)N([S@](=O)C(C)(C)C)C4)c2)c1	5.0
COc1ccc(C#Cc2ccc3c(c2)O[C@@H](CN(C)C(=O)CN2CCOCC2)[C@H](C)CN([C@@H](C)CO)S3(=O)=O)cc1	-5.9[25 µM]
C[C@H]1CN(C)C(=O)Cc2cc(N(C)C)ccc2O[C@H]1CN(C)C	2.7
SMILES	BL2 CD40 inh
C[C@H]1CCCCO[C@@H](CN(C)C(=O)C2CCCCC2)[C@@H](C)CN([C@@H](C)CO)C(=O)c2cc(NS(=O)(=O)c3ccccc3)ccc2O1	10.3[25 µM]
O=c1cc(-c2ccccc2)oc2cc(OCc3ccccc3)cc(O)c12	12.4
CC(C)NC(=O)N1Cc2cc(C(=O)NC3CCC3)nc(-c3cccc(-c4cncnc4)c3)c2[C@@H]1CCO	9.6[25 µM]
COc1ccc(S(=O)(=O)Nc2cccc3c2O[C@H](CN(C)C(=O)Nc2cccc4ccccc24)[C@H](C)CN([C@H](C)CO)C3=O)cc1	-15.5[25 µM]
COc1ccccc1NC(=O)N1CC[C@@H]2[C@H]1c1cc(-c3ccccc3)ccc1N(C)[C@@H]2CO	-17.3
Cc1[nH]c2ccc(C(=O)NCc3ccccn3)cc2c1C	-66.0
C[C@@H]1CCCCO[C@@H](CN(C)Cc2ccc(Cl)c(Cl)c2)[C@@H](C)CN([C@@H](C)CO)C(=O)c2cc(NS(=O)(=O)c3cccs3)ccc2O1	35.5[25 µM]
N#C[C@@H]1[C@@H](c2ccc(C#Cc3ccc(F)cc3)cc2)[C@H](CO)N1C(=O)C1CCC1	0.8[25 µM]
CC(=O)Oc1ccccc1C(=O)C=Cc1cccc([N+](=O)[O-])c1	89.3*
CCOc1ccc(/C=C/C(=O)N(CC)CC(=O)Nc2c(F)cccc2F)cc1OC	4.6
Cc1onc(-c2ccccc2)c1C(=O)OCC(=O)c1ccc[nH]1	-6.1
Cc1ccc(-c2cc(C(=O)N(C)CC(=O)Nc3ccccc3Br)c3ccccc3n2)o1	55.1*
C[C@@H]1CN([C@@H](C)CO)C(=O)CCCn2cc(nn2)CO[C@H]1CN(C)CC1CCCCC1	12.3[25 µM]
CC(C)NC(=O)N1CC(=O)N2[C@H](CO)[C@@H](c3ccc(/C=C/c4ccccc4)cc3)[C@H]2C1	52.9*[25 µM]
CC[C@H]1C/C=C\C[C@H](CC)NC(=O)[C@H](C)CC(=O)N1	5.3[25 µM]
O=[N+]([O-])c1ccc2ncnc(Nc3ccc4c(c3)OCCO4)c2c1	36.0*
COc1ccc(C(=O)Nc2ccc(N3CCOCC3)cc2)cc1S(=O)(=O)N1CCCC1	-9.3
CC(C)NC(=O)N1[C@H](C#N)[C@@H](c2ccc(C#CC3CCCC3)cc2)[C@@H]1CO	-6.8
Cc1cc(C(=O)N2CCN(c3ccccc3Cl)CC2)c(C)o1	77.9*
Cc1cccc(-n2ncc3c(N4CCOCC4)ncnc32)c1	78.2*
